Bioassay records as filed in PubChem BioAssay.
ELG1 repair inh – ELG1-dependent DNA repair inhibition; HEK293T ELG1-luciferase reporter, luminescence, 16 h; DNA damage induced by 5-fluorouridine; Potency, µM (series often up to 46.1 µM), for inactives: top-dose activity change, negative = inhibition, usual class: inhibitors; 2.3% of 330,000 active; AID 504467; further: on the % scale 0 is the no-effect control and ±100 the full control effect; nearly all actives have a fitted effect of over 55% in size
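Step one: seed 2,000 cells per well. Step two: pin-transfer compound or DMSO alongside 5-fluorouridine. Step three: incubate 16 hr, 37 °C, 5% CO2. Step four: add ONE-Glo, wait 30 min, read luminescence.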
NPC1 promoter act – activators of NPC1 promoter; 2.4% of 320,000 active; Huh7 NPC1 promoter luciferase reporter, 24 h; Potency, µM (titrated, usually from 9.22 µM), without a hit: at the highest dose activation, hits mostly activators; further: % of control where 0% means no effect; nearly all actives have a fitted effect of over 60% in size
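Compounds in DMSO were transferred onto Huh7 NPC1-luciferase reporter cells pre-incubated 2 h; after 24 h at 37 °C, Amplite reagent was dispensed and luminescence recorded 10 min later.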
Rab9 promoter act – activates the Rab9 promoter | Potency, µM (doses to about 9.22 µM), for inactives: at the top dose activation, negative = inhibition, actives largely listed as activators | Huh7 Rab9 promoter-luciferase reporter, luminescence, 24 h | 2.8% of 320,000 active | AID 485297; further: % of control where 0% means no effect; nearly all actives have a fitted effect of over 60% in size
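Rab9 promoter-driven luciferase in stably transfected Huh7 cells; 1500 cells/well rested 2 h, exposed to compound in DMSO for 24 h at 37 °C, 5% CO2. Luminescence read 10 min after adding luciferase reagent at ambient temperature.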
ELG1 genotoxic – genotoxicity induction in ELG1-luciferase HEK293T cells | HEK293T ELG1-luciferase reporter, luminescence, 16 h | Potency, µM (doses to about 46 µM), without a hit: top-dose activity change, positive = activation, most hits filed as activators | 1.3% of 330,000 active; further: % of control where 0% means no effect; nearly all actives have a fitted effect of over 60% in size
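HEK293T cells expressing luciferase-tagged ELG1 were exposed to compound or DMSO vehicle for 16 hr at 37 °C and 5% CO2. Luciferase activity was then measured with ONE-Glo after 30 min at room temperature.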
SMN2 splice enh – SMN2 splice variant enhancement; HEK293 SMN2-luciferase splicing reporter, luminescence, 30-36 h; Potency, µM (series often up to 46.1 µM), for the others: at the highest dose activity change, positive = activation, hits mostly activators; 2.8% of 210,000 active; further: % of control where 0% means no effect; nearly all actives have a fitted effect of over 55% in size
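HEK293 cells carry an SMN2 minigene-luciferase reporter in which exon 7 inclusion puts luciferase in frame. Cells were seeded at 2000 cells/well, attached for 10-12 hours, then exposed to compounds for 30-36 hours at 37C before ONE-Glo luminescence.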
FLuc modulator – counter-screen for miR-21 project: firefly luciferase inhibitors or activators; P08659; purified FLuc, Km substrates, luminescence inhibition; Potency, µM (titrated, usually from 57.5 µM), for the others: at the top dose activity change, negative = inhibition, hits mostly inhibitors; 6.9% of 360,000 active;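 further: plate controls were vehicle for no effect and reference inhibitor for full effect; nearly all actives have a fitted effect of over 55% in size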
Target sequence (P08659 whole entry, looked up): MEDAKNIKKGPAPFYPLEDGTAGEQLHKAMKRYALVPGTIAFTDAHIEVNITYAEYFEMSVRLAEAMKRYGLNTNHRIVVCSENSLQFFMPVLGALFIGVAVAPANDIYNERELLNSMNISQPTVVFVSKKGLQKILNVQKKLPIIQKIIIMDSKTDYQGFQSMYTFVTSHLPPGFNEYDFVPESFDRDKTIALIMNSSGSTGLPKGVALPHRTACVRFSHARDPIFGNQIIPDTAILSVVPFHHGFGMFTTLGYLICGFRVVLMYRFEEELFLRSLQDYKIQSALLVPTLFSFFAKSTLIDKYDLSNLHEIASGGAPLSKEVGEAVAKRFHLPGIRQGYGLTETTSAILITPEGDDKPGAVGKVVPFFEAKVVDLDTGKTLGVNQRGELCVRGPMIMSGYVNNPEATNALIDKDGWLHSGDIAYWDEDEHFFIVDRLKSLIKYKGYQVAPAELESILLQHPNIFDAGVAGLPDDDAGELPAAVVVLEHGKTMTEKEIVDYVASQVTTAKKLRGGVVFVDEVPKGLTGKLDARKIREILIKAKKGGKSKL
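Purified P. pyralis luciferase (10nM final) with 10uM D-luciferin and 10uM ATP (Km levels) in 50mM Tris acetate pH 7.5, 10mM Mg acetate, 0.01% Tween-20, 0.05% BSA; qHTS 6-point titration, ~60 µM downward; luminescence read.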
An asterisk follows results filed as active. Most compounds without a hit are left out; they make up all but 9.2% or so of the library. The call rests on the fitted dose curve; in most records, active means well fitted curve in the direction sought with a large enough effect; inconclusive means small, poorly fitted or top-dose-only effect, or another doubt; inactive means no such curve, though single readings can be large; an effect the other way counts as inactive or inconclusive. Potency means the concentration at half of the fitted maximal effect.

What do the screens show for `Cc1ccccc1-c1nc(CS(=O)(=O)CC(=O)Nc2cccc(C(F)(F)F)c2)c(C)o1`?
SMN2 splice enh: -6.3%; FLuc modulator: -14.3%

Results for CCOc1ccc2nc(N3CCC(C(=O)NCCCN4CCOCC4)CC3)sc2c1 ?
ELG1 repair inh: inconclusive; NPC1 promoter act: inconclusive; Rab9 promoter act: 3.55µM*; ELG1 genotoxic: inconclusive; FLuc modulator: 8.49µM*

Results for CS(=O)(=O)c1ccc(C(=O)Nc2ccc(N3CCCCC3)cc2)c(Cl)c1 ?
ELG1 repair inh: inconclusive; NPC1 promoter act: -4.5%; Rab9 promoter act: -3.5%; ELG1 genotoxic: 15.4%; SMN2 splice enh: 3.7%; FLuc modulator: -6.1%

Results for Cc1ccc(-c2nnc(SCC(=O)Nc3ccc4c(c3)oc3ccccc34)n2C)c(Cl)c1 ?
ELG1 repair inh: 18.4µM*; NPC1 promoter act: 8.2%; Rab9 promoter act: 2.9%; ELG1 genotoxic: 0.0%; SMN2 splice enh: -83.3%; FLuc modulator: 9.53µM*

Results for O=C(Nc1ccc(S(=O)(=O)N2CCN(c3ccccc3)CC2)cc1)c1cccs1 ?
ELG1 repair inh: 11.6µM*; NPC1 promoter act: 14.4%; Rab9 promoter act: 5.9%; ELG1 genotoxic: -5.3%; SMN2 splice enh: -15.6%; FLuc modulator: -2.1%

What do the screens show for `O=C(CCCn1c(=S)[nH]c2cc3c(cc2c1=O)OCO3)N1CCN(c2ccccn2)CC1`?
ELG1 repair inh: 14.6µM*; NPC1 promoter act: -5.4%; Rab9 promoter act: -3.6%; ELG1 genotoxic: -12.2%; SMN2 splice enh: -9.5%; FLuc modulator: 0.6%

How did O=C(NC1CCCCC1)c1cc(-c2ccccc2O)on1 do in these assays?
ELG1 repair inh: inconclusive; NPC1 promoter act: inconclusive; Rab9 promoter act: inconclusive; ELG1 genotoxic: 20.6µM*; FLuc modulator: inconclusive

Results for CC(C)c1cccc(C(C)C)c1NC(=O)c1ccccc1 ?
ELG1 repair inh: 15.0%; NPC1 promoter act: -3.7%; Rab9 promoter act: -8.2%; ELG1 genotoxic: 2.9%; SMN2 splice enh: 10.2%; FLuc modulator: -1.1%

Results for O=C(NC(=Nc1nc2ccccc2o1)NC(=O)c1ccccc1)c1ccccc1 ?
ELG1 repair inh: inconclusive; NPC1 promoter act: 25.8%; Rab9 promoter act: inconclusive; ELG1 genotoxic: inconclusive; SMN2 splice enh: inconclusive; FLuc modulator: -10.1%

How did COc1cc(CNc2ncnc3c2[nH]c2ccc(C)cc23)cc(OC)c1 do in these assays?
ELG1 repair inh: 20.6µM*; NPC1 promoter act: 0.1%; Rab9 promoter act: -8.0%; ELG1 genotoxic: -11.3%; FLuc modulator: 26.9µM*

What do the screens show for `O=C(OCC(=O)N1CCc2ccccc21)c1ccccc1[N+](=O)[O-]`?
ELG1 repair inh: inconclusive; NPC1 promoter act: 0.794µM*; Rab9 promoter act: 0.631µM*; ELG1 genotoxic: inconclusive; FLuc modulator: 0.151µM*

What do the screens show for `COc1cccc(-c2nnc(NC(=O)c3cccs3)s2)c1`?
ELG1 repair inh: inconclusive; NPC1 promoter act: inconclusive; Rab9 promoter act: inconclusive; ELG1 genotoxic: inconclusive; SMN2 splice enh: 17.8µM*; FLuc modulator: 2.39µM*

What do the screens show for `CCOC(=O)C(Cc1c[nH]c2ccccc12)NC(=O)COc1ccc(CC)cc1` (stereo not given)?
SMN2 splice enh: -11.3%; FLuc modulator: -20.6%

What do the screens show for `Cn1c2ccccc2c(=O)c2c(=O)n(Cc3ccco3)c(-c3ccc(C(C)(C)C)cc3)nc21`?
ELG1 repair inh: 1.3%; NPC1 promoter act: -0.8%; Rab9 promoter act: 13.2%; ELG1 genotoxic: -2.2%; FLuc modulator: 1.4%

How did COc1ccccc1NC(=O)N1CCN(c2ccc3nnc(-c4ccc(F)cc4)n3n2)CC1 do in these assays?
ELG1 repair inh: inconclusive; NPC1 promoter act: -7.2%; Rab9 promoter act: -13.0%; ELG1 genotoxic: -4.1%; SMN2 splice enh: -3.3%; FLuc modulator: 5.4%

How did CNC(=O)c1cccc(NC(=O)c2cc(-c3ccccc3)nc3c2cnn3C(C)C)c1 do in these assays?
ELG1 repair inh: 7.94µM*; NPC1 promoter act: -1.1%; Rab9 promoter act: -7.2%; ELG1 genotoxic: -4.1%; FLuc modulator: -12.2%
